Assay in all cases: NCI-60 one-dose screen, 48 h (100 = growth as untreated, 0 = no growth, -100 = all killed)
In assay [1] the test system is SK-MEL-2 melanoma. To be noted: 10 µM unless noted.
In assay [2] the test system is EKVX NSCLC. To be noted: 10 µM unless noted.
In assay [3] the test system is SN12C renal. To be noted: 10 µM unless noted.
In assay [4] the test system is UO-31 renal. To be noted: 10 µM unless noted.
The subject of assay [5] is TK-10 renal. The conditions noted are these: 10 µM unless noted.
In assay [6] the test system is ACHN renal. The conditions noted are these: 10 µM unless noted.
The test system of assay [7] is CAKI-1 renal. The conditions noted are these: 10 µM unless noted.
Assay [8] concerns A498 renal. To be noted: 10 µM unless noted.
Assay [9] concerns CCRF-CEM leukemia. The conditions noted are these: 10 µM unless noted.
The subject of assay [10] is MOLT-4 leukemia. The conditions noted are these: 10 µM unless noted.
The test system of assay [11] is SR leukemia. To be noted: 10 µM unless noted.
Assay [12] has as its system RPMI-8226 leukemia. The conditions noted are these: 10 µM unless noted.
The subject of assay [13] is OVCAR-8 ovarian. To be noted: 10 µM unless noted.
In assay [14] the test system is OVCAR-5 ovarian. To be noted: 10 µM unless noted.
The subject of assay [15] is OVCAR-4 ovarian. To be noted: 10 µM.
In assay [16] the test system is SK-OV-3 ovarian. To be noted: 10 µM unless noted.
The subject of assay [17] is IGROV1 ovarian. To be noted: 10 µM unless noted.
The test system of assay [18] is OVCAR-3 ovarian. To be noted: 10 µM unless noted.
Assay [19] relates to NCI/ADR-RES ovarian. To be noted: 10 µM unless noted.
Assay [20] deals with HS 578T breast. The conditions noted are these: 10 µM unless noted.

Results on eight molecules are retold here after PubChem BioAssay (NCI).

About 83,000 compounds went through this panel and 20% of them were active in at least one assay; those are over-represented in the sample as a whole.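 In brief: 96-well plates, 48 h treatment, single concentration, percent growth endpoint.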 Unmarked numbers belong to inactive results. Calls of active or inactive are those of the source. How the source made its calls: active means growth percent below 10; inactive means the rest.

Consider `COc1ccc(/C=C/C(=C/c2c(O)[nH]c3cc(Br)ccc23)N=O)cc1`, for which the growth in [1] was 140%; in assay [2], 108%; in assay [3], 102%; in [4], 88.5%; in assay [5] it was 148%; in assay [6] it was 110%. Also, the growth was 93.1% in assay [7]; 93.6% in assay [8]; 104% in assay [9]; 104% in assay [10]; 70.2% in [11]; 123% in assay [12]. Further, the growth in assay [13] is 104%; in assay [14], 110%; in assay [15], 101%; in [16], 114%; in assay [17], 103%; in assay [18], 114%. Moreover, the growth in assay [19] was 111%.

With `CCCCCN(CCCCC)CCCCCCCCN1CCCc2ccccc21`, the growth in [1] was 89.7%; in assay [2], 76.7%; in assay [3] it was 89.7%; in assay [4], 62%; in assay [5], 89%; in [6], 91.1%. In addition, the growth in assay [7] was 54.8%; in [8] it was 114%; in assay [9] it was 81.7%; in assay [10], 27.7%; in assay [11] it was 21.5%; in [12], 84.1%. The growth in assay [13] is 89.1%; in assay [14], 107%; in [15], 95.9%; in assay [16], 106%; in [17], 76.4%; in [18], 72.1%. For the same molecule, the growth in [19] was 92.2%.

On to `CCOC(=O)COc1ccc2c(c1)O/C(=C\c1ccc(O)cc1)C2=O`, for which the growth was 116% in assay [1]; 104% in [2]; 98.7% in [3]; 78.5% in [4]; 106% in [5]; 102% in [6]. In addition, the growth in assay [7] is 93.1%; in [8] it was 88.6%; in [9], 118%; in assay [10], 117%; in assay [11], 93.8%; in assay [12], 119%. Besides, the growth in assay [13] is 105%; in assay [14], 102%; in assay [15], 108%; in assay [16], 117%; in assay [17], 106%; in [18], 106%. Further, the growth in assay [19] was 108%.

Turning to `CC(C)OC(=O)Nc1cc(F)c(F)cc1F`, the growth in [1] is 95.4%; in assay [2] it was 94.1%; in [3], 102%; in assay [4], 86.1%; in assay [5], 96.3%; in assay [6], 101%. The growth was 97.1% in [7]; 93.6% in assay [8]; 103% in assay [9]; 103% in [10]; 102% in [11]; 101% in [12]. The growth was 100% in assay [13]; 93.5% in assay [14]; 103% in assay [15]; 100% in assay [16]; 95.5% in [17]; 101% in [20].

On to `CCN(CC)CCCC(C)Nc1ccnc2cc(Cl)c(SCc3ccccc3)cc12` (stereo not given), for which the growth is -71.1% (active) in [1]; 3.57% (active) in assay [2]; 20.4% in assay [3]; -84.1% (active) in [4]; -30.8% (active) in assay [5]; -89.2% (active) in assay [6]. For the same molecule, the growth in [7] is -62.2% (active); in assay [8], -90.1% (active); in assay [9], -25.9% (active); in assay [10], -29.3% (active); in [11], -42.6% (active); in assay [12] it was -36.6% (active). Besides, the growth was -9.3% (active) in assay [13]; -13.7% (active) in assay [14]; 7.81% (active) in assay [15]; -43.1% (active) in [16]; -26.7% (active) in assay [17]; -28.5% (active) in [18]. In [19], the growth was -18.3% (active).

For the molecule `O=[N+]([O-])c1cc([N+](=O)[O-])c(C(F)(F)F)cc1NN=C(c1ccc(O)cc1)c1ccc(O)cc1`, the growth is -80.3% (active) in assay [1]; 92.7% in assay [2]; 79.7% in [3]; -79.4% (active) in [4]; 123% in [5]; 12.8% in assay [6]. The growth is 98% in assay [7]; 103% in [8]; 112% in [9]; 107% in assay [10]; 66.1% in assay [11]; 76.4% in assay [12]. In addition, the growth in assay [13] was -49.9% (active); in assay [14] it was -6.51% (active); in assay [15], 81.3%; in [16], -23.1% (active); in [18], 96.3%; in assay [20], 108%.

Regarding `CCCCCCCCCCCCCCCCCCNC(=S)N/N=C/c1ccc(OC)c(OC)c1`, the growth in [1] was 111%; in [2], 92.9%; in assay [3], 93.4%; in [4] it was 77.1%; in assay [5], 104%; in [6] it was 102%. The growth in assay [7] was 93.9%; in assay [8], 82.4%; in assay [9] it was 91.7%; in [10], 100%; in assay [11], 81.2%; in assay [12], 89.7%. In addition, the growth in assay [13] is 101%; in assay [14], 93.8%; in [15] it was 98.5%; in assay [16], 98.5%; in [17], 94.2%; in assay [20], 100%. Further, the growth in assay [19] was 97.3%.

Take `O=S(=O)(c1ccc(N/N=C\c2ccccc2Cl)cc1)c1ccc(N/N=C/c2ccccc2Cl)cc1`: the growth in assay [1] was 89.1%; in assay [2], 84.5%; in assay [3], 87.2%; in assay [4] it was 63.7%; in assay [5] it was 110%; in assay [6], 82.7%. For the same molecule, the growth in assay [7] was 62.2%; in [8], 94.2%; in [9], 75.9%; in assay [10], 65.1%; in assay [11], 88.5%; in [12], -16.1% (active). The growth is 86.5% in assay [13]; 82.6% in assay [14]; 84.1% in assay [15]; 98% in assay [16]; 73.8% in [17]; 83% in [20]. The growth in [19] is 84.5%.
